Laboratory results from the supplement of paper PMC12067093, “Discovery and optimisation of a covalent ligand for TRIM25 and its application to targeted protein ubiquitination” (Chemical Science, 2025).
About 21,000 targets were measured; listed, in parts, are those with the largest changes and a random draw of the rest.

Compound: Cc1cc(ccc1-c1ccccc1)C(=O)N1CCCN(CC1)C(=O)CCl [compound 10]
Experiment: probe-labelled cysteine peptide fold change vs DMSO (competition) (log2 fold change); higher = less target engagement (more negative = stronger competition)
Settings: THP-1, incubation time: 4 h
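Also: competitive profiling in live THP-1 cells: cysteine peptides tagged with an iodoacetamide desthiobiotin (IA-DTB) probe, intensity after compound treatment relative to DMSO-treated cells.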

HNRNPK_P61978_184+185_LFQECCPHSTDRVVLIGGKPDR (UniProt P61978)
probe-labelled cysteine peptide fold change (10 µM): -0.234 | probe-labelled cysteine peptide fold change (50 µM): -1.28

IGF2R_P11717_1856_DGGVCLLSGTK (UniProt P11717)
probe-labelled cysteine peptide fold change (10 µM): -0.0968 | probe-labelled cysteine peptide fold change (50 µM): -0.169

KDM4C_Q9H3R0_14_MEVAEVESPLNPSCK (UniProt Q9H3R0)
probe-labelled cysteine peptide fold change (10 µM): 0.236 | probe-labelled cysteine peptide fold change (50 µM): 0.0354

HSP90AA1_P07900_597+598_LVTSPCCIVTSTYGWTANMER (UniProt P07900)
probe-labelled cysteine peptide fold change (10 µM): 0.115 | probe-labelled cysteine peptide fold change (50 µM): -0.354

HSPH1_Q92598_796_ELNNTCEPVVTQPKPK (UniProt Q92598)
probe-labelled cysteine peptide fold change (10 µM): 0.108 | probe-labelled cysteine peptide fold change (50 µM): -0.8

HNRNPLL_Q8WVV9_505_TLSGLLEWECKTDAVEALTALNHYQIR (UniProt Q8WVV9)
probe-labelled cysteine peptide fold change (10 µM): -0.0924 | probe-labelled cysteine peptide fold change (50 µM): -0.402

HSP90AB1_P08238_412_CLELFSELAEDK (UniProt P08238)
probe-labelled cysteine peptide fold change (10 µM): 0.16 | probe-labelled cysteine peptide fold change (50 µM): 0.151

HMOX2_P30519_265_CPFYAAEQDK (UniProt P30519)
probe-labelled cysteine peptide fold change (10 µM): -0.451 | probe-labelled cysteine peptide fold change (50 µM): -2.31

KRT75_O95678_460_LLEGEECR<|>NEFH_P12036_411_LLEGEECR<|>KRT76_Q7RTS7_494_LLEGEECR<|>KRT74_Q86Y46_451_LLEGEECR<|>KRT73_Q8N1N4_443_LLEGEECR<|>KRT78_P02538_422_LLEGEECR<|>KRT6A_P13647_474_LLEGEECR<|>KRT6B_P35908_474_LLEGEECR<|>KRT5_P48668_479_LLEGEECR (UniProt P48668+P35908+P13647+Q86Y46+P02538+Q7RTS7+P12036+Q8N1N4+O95678)
probe-labelled cysteine peptide fold change (10 µM): 1.25 | probe-labelled cysteine peptide fold change (50 µM): 0.392

KPNA5_O15131_238_NAVWALSNLCR<|>KPNA6_O60684_238_NAVWALSNLCR<|>KPNA1_P52294_240_NAVWALSNLCR (UniProt P52294+O60684+O15131)
probe-labelled cysteine peptide fold change (10 µM): 0.0157 | probe-labelled cysteine peptide fold change (50 µM): -0.339

LANCL2_Q9NS86_248_CPLLYQWHR (UniProt Q9NS86)
probe-labelled cysteine peptide fold change (10 µM): -0.115 | probe-labelled cysteine peptide fold change (50 µM): 0.026

KIDINS220_Q9ULH0_867_FLVTSATNGDVPCSDTTGIQEDADRR (UniProt Q9ULH0)
probe-labelled cysteine peptide fold change (10 µM): -0.0872 | probe-labelled cysteine peptide fold change (50 µM): -0.0611

IQGAP1_P46940_57_RWMEACLGEDLPPTTELEEGLR (UniProt P46940)
probe-labelled cysteine peptide fold change (10 µM): 0.00789 | probe-labelled cysteine peptide fold change (50 µM): 0.0214

LDLR_P01130_377+379_CQCEEGFQLDPHTK (UniProt P01130)
UniProt P01130, sequence (P01130 whole entry, looked up): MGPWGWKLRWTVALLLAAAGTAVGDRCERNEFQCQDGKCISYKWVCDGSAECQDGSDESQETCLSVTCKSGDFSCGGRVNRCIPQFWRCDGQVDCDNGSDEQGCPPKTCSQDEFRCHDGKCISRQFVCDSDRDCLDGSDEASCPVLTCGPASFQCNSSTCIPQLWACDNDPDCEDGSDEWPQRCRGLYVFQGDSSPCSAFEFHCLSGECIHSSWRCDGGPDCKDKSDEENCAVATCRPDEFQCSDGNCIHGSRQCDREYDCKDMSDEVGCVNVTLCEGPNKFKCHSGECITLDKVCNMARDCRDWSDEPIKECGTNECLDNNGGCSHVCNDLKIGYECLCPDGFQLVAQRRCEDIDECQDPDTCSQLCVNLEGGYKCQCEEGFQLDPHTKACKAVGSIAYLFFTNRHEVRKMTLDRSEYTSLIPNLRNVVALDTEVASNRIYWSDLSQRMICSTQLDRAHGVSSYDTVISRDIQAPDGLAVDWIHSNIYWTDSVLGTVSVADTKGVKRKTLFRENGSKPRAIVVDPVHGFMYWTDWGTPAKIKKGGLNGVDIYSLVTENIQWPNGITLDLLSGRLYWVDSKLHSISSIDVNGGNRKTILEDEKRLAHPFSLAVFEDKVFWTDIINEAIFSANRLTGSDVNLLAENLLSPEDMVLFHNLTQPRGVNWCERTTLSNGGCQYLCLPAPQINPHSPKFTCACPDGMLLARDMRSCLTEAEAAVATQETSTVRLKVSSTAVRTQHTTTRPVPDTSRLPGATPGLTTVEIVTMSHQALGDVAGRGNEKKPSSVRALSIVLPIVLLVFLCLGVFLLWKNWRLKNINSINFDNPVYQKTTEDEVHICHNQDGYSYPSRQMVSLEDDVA
probe-labelled cysteine peptide fold change (10 µM): -0.198 | probe-labelled cysteine peptide fold change (50 µM): 0.243

IARS_P41252_400_LLVATTFTHSYPFCWR (UniProt P41252)
probe-labelled cysteine peptide fold change (10 µM): 0.0125 | probe-labelled cysteine peptide fold change (50 µM): 0.177

IKZF1_Q13422_175+178_CHLCNYACR (UniProt Q13422)
probe-labelled cysteine peptide fold change (10 µM): -0.0534 | probe-labelled cysteine peptide fold change (50 µM): -0.482

KDM3A_Q9Y4C1_467_AGVNSDSPNNCSGK (UniProt Q9Y4C1)
probe-labelled cysteine peptide fold change (10 µM): -0.0265 | probe-labelled cysteine peptide fold change (50 µM): 0.0124

IDH3A_P50213_331_IEAACFATIK (UniProt P50213)
probe-labelled cysteine peptide fold change (10 µM): 0.303 | probe-labelled cysteine peptide fold change (50 µM): 0.39

ITGB2_P05107_472_CDTGYIGK (UniProt P05107)
probe-labelled cysteine peptide fold change (10 µM): 0.101 | probe-labelled cysteine peptide fold change (50 µM): -0.117

IL1RAP_Q9NPH3_332_SYVCHAR (UniProt Q9NPH3)
UniProt Q9NPH3, sequence (Q9NPH3 whole entry, looked up): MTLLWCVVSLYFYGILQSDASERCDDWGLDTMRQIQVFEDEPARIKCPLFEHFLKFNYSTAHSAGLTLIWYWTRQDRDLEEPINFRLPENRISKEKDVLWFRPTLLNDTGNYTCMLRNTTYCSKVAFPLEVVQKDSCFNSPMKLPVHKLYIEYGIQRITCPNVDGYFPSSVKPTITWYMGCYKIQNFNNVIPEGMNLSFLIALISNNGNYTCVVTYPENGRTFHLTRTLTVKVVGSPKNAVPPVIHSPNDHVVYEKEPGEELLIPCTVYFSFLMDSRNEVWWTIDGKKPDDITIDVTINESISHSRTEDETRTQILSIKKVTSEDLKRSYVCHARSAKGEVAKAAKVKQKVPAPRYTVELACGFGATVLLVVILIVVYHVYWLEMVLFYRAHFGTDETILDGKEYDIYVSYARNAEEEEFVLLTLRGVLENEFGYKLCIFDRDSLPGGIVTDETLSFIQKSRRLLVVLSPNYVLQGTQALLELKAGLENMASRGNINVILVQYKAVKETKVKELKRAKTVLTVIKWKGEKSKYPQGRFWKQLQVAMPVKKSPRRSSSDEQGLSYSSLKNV
probe-labelled cysteine peptide fold change (10 µM): -0.0813 | probe-labelled cysteine peptide fold change (50 µM): -0.034

KPNA6_O60684_427_YLVSLGCIKPLCDLLTVMDSK (UniProt O60684)
probe-labelled cysteine peptide fold change (10 µM): -0.101 | probe-labelled cysteine peptide fold change (50 µM): -0.85

ILF2_Q12905_37_PFVPHIPFDFYLCEMAFPR (UniProt Q12905)
UniProt Q12905, sequence (Q12905 whole entry, looked up): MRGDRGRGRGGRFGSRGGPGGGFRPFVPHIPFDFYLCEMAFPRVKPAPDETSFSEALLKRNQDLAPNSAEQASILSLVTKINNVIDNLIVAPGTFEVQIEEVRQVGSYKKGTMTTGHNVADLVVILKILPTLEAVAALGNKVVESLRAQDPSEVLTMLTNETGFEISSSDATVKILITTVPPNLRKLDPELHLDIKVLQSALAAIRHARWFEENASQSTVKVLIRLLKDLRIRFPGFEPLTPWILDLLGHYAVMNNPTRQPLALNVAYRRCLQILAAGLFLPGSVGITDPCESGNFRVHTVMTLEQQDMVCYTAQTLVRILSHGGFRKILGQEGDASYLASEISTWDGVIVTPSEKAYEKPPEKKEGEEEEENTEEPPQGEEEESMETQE
probe-labelled cysteine peptide fold change (10 µM): 0.0684 | probe-labelled cysteine peptide fold change (50 µM): 0.31

KPNB1_Q14974_392_DAAVMAFGCILEGPEPSQLK (UniProt Q14974)
probe-labelled cysteine peptide fold change (10 µM): 0.132 | probe-labelled cysteine peptide fold change (50 µM): 0.441

IPO4_Q8TEX9_726_KAAHEALGQFCCALHK (UniProt Q8TEX9)
probe-labelled cysteine peptide fold change (10 µM): -0.0458 | probe-labelled cysteine peptide fold change (50 µM): -0.126

IFI16_Q16666_737_LTCFELAPK (UniProt Q16666)
UniProt Q16666, sequence (Q16666 whole entry, looked up): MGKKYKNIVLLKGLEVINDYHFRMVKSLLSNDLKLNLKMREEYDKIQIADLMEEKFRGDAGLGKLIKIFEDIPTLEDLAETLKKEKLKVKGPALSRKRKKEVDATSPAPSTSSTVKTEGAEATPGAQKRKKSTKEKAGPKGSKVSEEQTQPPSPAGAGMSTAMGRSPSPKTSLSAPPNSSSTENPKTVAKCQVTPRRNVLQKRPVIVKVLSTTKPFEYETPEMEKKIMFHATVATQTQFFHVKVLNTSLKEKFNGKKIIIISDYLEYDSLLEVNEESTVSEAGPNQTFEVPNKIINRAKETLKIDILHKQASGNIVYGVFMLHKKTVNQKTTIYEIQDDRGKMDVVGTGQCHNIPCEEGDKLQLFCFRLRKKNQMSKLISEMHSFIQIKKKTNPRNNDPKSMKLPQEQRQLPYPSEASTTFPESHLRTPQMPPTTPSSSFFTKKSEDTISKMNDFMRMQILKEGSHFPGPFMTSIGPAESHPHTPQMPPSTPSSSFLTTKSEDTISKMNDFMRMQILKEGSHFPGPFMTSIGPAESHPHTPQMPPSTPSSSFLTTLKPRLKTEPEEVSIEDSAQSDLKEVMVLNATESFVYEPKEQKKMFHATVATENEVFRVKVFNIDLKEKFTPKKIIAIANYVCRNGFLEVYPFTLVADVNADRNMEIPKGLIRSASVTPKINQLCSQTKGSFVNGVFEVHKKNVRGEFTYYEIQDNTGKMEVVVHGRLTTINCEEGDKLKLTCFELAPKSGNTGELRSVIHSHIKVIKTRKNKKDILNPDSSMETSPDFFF
probe-labelled cysteine peptide fold change (10 µM): -0.11 | probe-labelled cysteine peptide fold change (50 µM): -0.0776

KPNB1_Q14974_765_ESCLEAYTGIVQGLKGDQENVHPDVMLVQPR (UniProt Q14974)
probe-labelled cysteine peptide fold change (10 µM): 0.414 | probe-labelled cysteine peptide fold change (50 µM): -0.185

IKBKB_O14920_716_KSEELVAEAHNLCTLLENAIQDTVR (UniProt O14920)
probe-labelled cysteine peptide fold change (10 µM): 0.0153 | probe-labelled cysteine peptide fold change (50 µM): -0.00819

LAP3_P28838_376_LILADALCYAHTFNPK (UniProt P28838)
UniProt P28838, sequence (P28838 whole entry, looked up): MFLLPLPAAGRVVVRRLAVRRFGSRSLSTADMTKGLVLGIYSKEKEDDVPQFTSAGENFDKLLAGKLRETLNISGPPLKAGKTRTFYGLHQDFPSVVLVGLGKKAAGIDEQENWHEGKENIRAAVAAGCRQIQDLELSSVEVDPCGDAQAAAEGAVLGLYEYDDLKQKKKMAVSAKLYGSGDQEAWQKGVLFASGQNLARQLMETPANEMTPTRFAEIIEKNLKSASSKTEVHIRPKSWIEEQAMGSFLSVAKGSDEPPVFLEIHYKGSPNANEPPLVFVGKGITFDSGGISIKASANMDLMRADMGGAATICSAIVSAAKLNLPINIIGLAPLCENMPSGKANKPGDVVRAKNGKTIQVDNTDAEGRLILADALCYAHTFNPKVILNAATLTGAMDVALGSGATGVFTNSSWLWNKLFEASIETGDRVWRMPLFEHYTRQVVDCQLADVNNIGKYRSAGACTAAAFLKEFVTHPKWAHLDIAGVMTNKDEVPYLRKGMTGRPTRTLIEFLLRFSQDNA
probe-labelled cysteine peptide fold change (10 µM): 0.0434 | probe-labelled cysteine peptide fold change (50 µM): 0.0196

HSD17B11_Q8NBQ5_215+217_TTCLCPNFVNTGFIK (UniProt Q8NBQ5)
UniProt Q8NBQ5, sequence (Q8NBQ5 whole entry, looked up): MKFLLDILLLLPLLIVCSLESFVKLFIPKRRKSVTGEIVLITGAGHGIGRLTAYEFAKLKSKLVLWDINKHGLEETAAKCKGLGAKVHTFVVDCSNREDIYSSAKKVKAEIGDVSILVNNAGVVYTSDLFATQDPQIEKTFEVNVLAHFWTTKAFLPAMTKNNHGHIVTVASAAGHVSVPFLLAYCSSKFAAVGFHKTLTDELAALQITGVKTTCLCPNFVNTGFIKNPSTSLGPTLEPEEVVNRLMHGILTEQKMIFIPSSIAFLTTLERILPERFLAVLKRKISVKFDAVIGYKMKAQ
probe-labelled cysteine peptide fold change (10 µM): 0.115 | probe-labelled cysteine peptide fold change (50 µM): -0.449

LDHD_Q86WU2_63_CEPPDAVVWPQNVEQVSR (UniProt Q86WU2)
probe-labelled cysteine peptide fold change (10 µM): -0.334 | probe-labelled cysteine peptide fold change (50 µM): 0.36

KCTD12_Q96CX2_50_CTVVSVPDSLLWR (UniProt Q96CX2)
UniProt Q96CX2, sequence (Q96CX2 whole entry): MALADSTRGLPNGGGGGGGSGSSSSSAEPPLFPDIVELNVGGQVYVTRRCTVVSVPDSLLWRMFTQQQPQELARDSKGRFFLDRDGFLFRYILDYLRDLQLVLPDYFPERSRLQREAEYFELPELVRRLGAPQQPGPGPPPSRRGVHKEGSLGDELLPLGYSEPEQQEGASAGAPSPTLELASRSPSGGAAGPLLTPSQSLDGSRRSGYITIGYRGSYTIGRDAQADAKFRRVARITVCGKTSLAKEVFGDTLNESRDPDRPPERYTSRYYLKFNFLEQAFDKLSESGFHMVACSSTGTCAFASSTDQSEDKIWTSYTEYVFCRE
probe-labelled cysteine peptide fold change (10 µM): 0.0972 | probe-labelled cysteine peptide fold change (50 µM): -0.28

HSP90AA1_P07900_598_LVTSPCCIVTSTYGWTANMER (UniProt P07900)
probe-labelled cysteine peptide fold change (10 µM): -0.00946 | probe-labelled cysteine peptide fold change (50 µM): 0.102

HNRNPU_Q00839_648_GNFTLPEVAECFDEITYVELQK (UniProt Q00839)
UniProt Q00839, sequence (Q00839 whole entry, looked up): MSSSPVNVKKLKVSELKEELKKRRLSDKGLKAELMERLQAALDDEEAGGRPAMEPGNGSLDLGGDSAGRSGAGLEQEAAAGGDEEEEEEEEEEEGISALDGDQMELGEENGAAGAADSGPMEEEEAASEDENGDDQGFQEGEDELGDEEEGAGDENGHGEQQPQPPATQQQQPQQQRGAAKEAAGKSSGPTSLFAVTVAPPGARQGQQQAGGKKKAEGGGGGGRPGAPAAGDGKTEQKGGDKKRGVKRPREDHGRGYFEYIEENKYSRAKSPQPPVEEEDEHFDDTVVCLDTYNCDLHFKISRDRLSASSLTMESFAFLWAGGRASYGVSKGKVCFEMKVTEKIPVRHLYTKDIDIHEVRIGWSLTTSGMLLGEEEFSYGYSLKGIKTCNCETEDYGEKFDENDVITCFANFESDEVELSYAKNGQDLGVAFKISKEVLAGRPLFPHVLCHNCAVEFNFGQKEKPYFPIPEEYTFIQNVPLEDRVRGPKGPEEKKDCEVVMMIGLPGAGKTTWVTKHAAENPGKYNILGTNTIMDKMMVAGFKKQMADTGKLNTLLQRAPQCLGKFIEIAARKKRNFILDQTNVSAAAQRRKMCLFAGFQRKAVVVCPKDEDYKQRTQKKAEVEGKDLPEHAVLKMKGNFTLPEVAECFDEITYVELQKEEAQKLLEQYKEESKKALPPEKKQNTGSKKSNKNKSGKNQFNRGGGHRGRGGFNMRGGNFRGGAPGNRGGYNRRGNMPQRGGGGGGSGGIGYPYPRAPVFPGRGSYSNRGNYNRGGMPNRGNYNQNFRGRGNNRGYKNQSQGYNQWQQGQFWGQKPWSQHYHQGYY
probe-labelled cysteine peptide fold change (10 µM): 0.16 | probe-labelled cysteine peptide fold change (50 µM): 0.0148

HSPA4L_O95757_540_CHAEHTPEEEIDHTGAK (UniProt O95757)
probe-labelled cysteine peptide fold change (10 µM): -0.0538 | probe-labelled cysteine peptide fold change (50 µM): -0.483

IPO4_Q8TEX9_726_AAHEALGQFCCALHK (UniProt Q8TEX9)
probe-labelled cysteine peptide fold change (10 µM): -0.0691 | probe-labelled cysteine peptide fold change (50 µM): -0.471

IMPACT_Q9P2X3_195_STFQAHLAPVVCPK (UniProt Q9P2X3)
UniProt Q9P2X3, sequence (Q9P2X3 whole entry, looked up): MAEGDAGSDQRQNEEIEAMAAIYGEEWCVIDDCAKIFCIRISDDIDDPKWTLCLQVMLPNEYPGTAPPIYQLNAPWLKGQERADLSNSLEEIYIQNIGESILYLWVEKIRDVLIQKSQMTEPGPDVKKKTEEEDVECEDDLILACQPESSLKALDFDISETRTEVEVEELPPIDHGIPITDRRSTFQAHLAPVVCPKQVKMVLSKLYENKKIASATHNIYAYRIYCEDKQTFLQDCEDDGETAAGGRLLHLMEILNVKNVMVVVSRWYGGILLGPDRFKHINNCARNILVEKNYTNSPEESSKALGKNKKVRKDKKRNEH
probe-labelled cysteine peptide fold change (10 µM): -0.422 | probe-labelled cysteine peptide fold change (50 µM): -1.61
